From PubChem
Most compounds without a hit are left out; they make up all but 4.1% or so of the library.
TWEAK-Fn14 inh: inhibitors of TWEAK-Fn14 interaction signaling; inhibition, % at 10 µM; TWEAK-stimulated Fn14 reporter cells, luciferase luminescence, 8 h; 360,000 tested, 2% active; AID 1159606; in the data active = inhibition above about 50%
TROY signal inh: blocks TROY-dependent signaling in reporter cells; 360,000 tested, 0.98% active; inhibition, % at 10 µM; Q293 LMP1-TROYcd NF-kB luciferase reporter, 4 h;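 active = compounds whose plate-normalised and pattern-corrected inhibition of the luciferase reporter signal at the single screening dose is 50% or more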
Shn3 inh set2: inhibitors of Schnurri-3 3'UTR reporter in osteoblasts. Clone20 osteoblast Shn3 3'UTR firefly luciferase, 24 h. inhibition, % at 12.5 µM. 360,000 tested, 0.52% active. AID 588674;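 active = mean inhibition of at least 75% with every replicate also reaching 75%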;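 also: 0% = median of neutral control wells and 100% = pilot-screen positive control compound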
EBV LMP1 NFkB: Epstein-Barr LMP1 NF-kappaB reporter inhibition; LMP1-induced NF-kappaB luciferase reporter cells, luminescence; inhibition, % at 12.5 µM; 350,000 tested, 0.69% active; AID 504558; in the data active = inhibition above about 41%;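 also: 0% = neutral control wells and 100% = reference inhibitor control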
Peg3 prom inh-1: Peg3 promoter activity inhibition; inhibition, % at 20 µM; HeLa PEG-Prom luciferase reporter, luminescence, overnight; 360,000 tested, 1.7% active;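 active = inhibition of at least 50% at 20 µM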
MITF TRPM1 inh: reduces MITF-dependent TRPM1 promoter luciferase signal. SK-MEL-5 TRPM1 promoter luciferase, 24 h. inhibition, % at 12.5 µM. 330,000 tested, 0.83% active. AID 488899;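 active = mean inhibition across replicates of 60% or more, whatever share of single replicates reaches that level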
Peg3 prom inh-2: Peg3 promoter inhibition confirmation. HeLa PEG-Prom luciferase reporter, luminescence, overnight. inhibition, % at 20 µM. shares compounds with Peg3 prom inh-1. AID 602417. 1,300 tested, 84% active;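 active = at 20 µM dose, 40% or more inhibition averaged across four replicates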
Active calls of the source: *.

For CN(C)c1ccc(/C=C2\SC(=O)N(CCc3nnc(N)s3)C2=O)cc1 the results were TWEAK-Fn14 inh 94*, TROY signal inh 77*, Shn3 inh set2 69, EBV LMP1 NFkB 73*, Peg3 prom inh-1 72*, MITF TRPM1 inh 83* and Peg3 prom inh-2 54*.
CCOC(=O)C1CCCN(C(=O)c2ccc3ncsc3c2)C1 (configuration not stated) was read as TWEAK-Fn14 inh -23, TROY signal inh 3, Shn3 inh set2 -1, EBV LMP1 NFkB -5, Peg3 prom inh-1 16 and MITF TRPM1 inh 4.
CC(C)C(=O)Nc1ncc(Cc2ccccc2Cl)s1 was read as TWEAK-Fn14 inh 26, TROY signal inh -19, Shn3 inh set2 -1, EBV LMP1 NFkB 5, Peg3 prom inh-1 4 and MITF TRPM1 inh -9.
Cc1ccccc1CNC(=O)C1CCCN(c2nnc(C)c3c(C)n(-c4ccccc4)nc23)C1 (configuration not stated) was read as TWEAK-Fn14 inh -16, TROY signal inh 28, Shn3 inh set2 -11, EBV LMP1 NFkB -3, Peg3 prom inh-1 63*, MITF TRPM1 inh 82* and Peg3 prom inh-2 81*.
`CN(C)CCN(C(=O)c1ccc(S(=O)(=O)N(C)c2ccccc2)cc1)c1nc2cc3c(cc2s1)OCCO3` gave TWEAK-Fn14 inh -18, TROY signal inh -64, Shn3 inh set2 -52, EBV LMP1 NFkB -14, Peg3 prom inh-1 -133 and MITF TRPM1 inh -46.
COc1ccc(N=CC2=C(O)c3ccccc3C2=O)c(OC)c1 was read as TWEAK-Fn14 inh 102*, TROY signal inh 83*, Shn3 inh set2 44, EBV LMP1 NFkB 57*, Peg3 prom inh-1 74*, MITF TRPM1 inh 76* and Peg3 prom inh-2 21.
Cc1cccc(NC(=O)c2oc3ccc(S(=O)(=O)N4CCOCC4)cc3c2C)c1C was read as TWEAK-Fn14 inh 27, TROY signal inh 23, Shn3 inh set2 11, EBV LMP1 NFkB 16, Peg3 prom inh-1 54*, MITF TRPM1 inh 8 and Peg3 prom inh-2 56*.
Screening CC(/C=C1\SC(=S)N(CCC(=O)Nc2cccc(C(=O)O)c2)C1=O)=C\c1ccccc1 returned TWEAK-Fn14 inh -7, TROY signal inh 32, Shn3 inh set2 -12, EBV LMP1 NFkB -3, Peg3 prom inh-1 -5 and MITF TRPM1 inh -10.
Screening CCc1nn(CCCC(=O)NCc2ccco2)c(=O)c2cc3occc3n12 returned TWEAK-Fn14 inh 11, TROY signal inh -9, Shn3 inh set2 5, EBV LMP1 NFkB 5, Peg3 prom inh-1 2 and MITF TRPM1 inh -6.
For NNC(=O)c1ncoc1-c1ccc(Cl)cc1 the results were TWEAK-Fn14 inh -3, TROY signal inh 8, Shn3 inh set2 22, EBV LMP1 NFkB 1, Peg3 prom inh-1 5 and MITF TRPM1 inh 3.
Cc1ccc(C(=O)CCC(=O)N2CCN(c3ccccc3O)CC2)cc1 was read as TWEAK-Fn14 inh 10, TROY signal inh -8, Shn3 inh set2 4, EBV LMP1 NFkB -10, Peg3 prom inh-1 23 and MITF TRPM1 inh -4.
Screening CC(CCc1ccccc1)NC(=O)Cn1cccc1C(=O)c1ccccc1 (configuration not stated) returned TWEAK-Fn14 inh 5, TROY signal inh -14, Shn3 inh set2 -4, EBV LMP1 NFkB -13, Peg3 prom inh-1 20 and MITF TRPM1 inh 0.
CCCSc1ccc2nc(-c3ccccc3)cn2c1 was read as TWEAK-Fn14 inh 97*, TROY signal inh 78*, Shn3 inh set2 53, EBV LMP1 NFkB 68*, Peg3 prom inh-1 77*, MITF TRPM1 inh 79* and Peg3 prom inh-2 69*.
CN(C)c1ccc(NC(=S)c2ccccn2)cc1 was read as TWEAK-Fn14 inh 99*, TROY signal inh 81*, Shn3 inh set2 62, EBV LMP1 NFkB 73*, Peg3 prom inh-1 90*, MITF TRPM1 inh 79* and Peg3 prom inh-2 66*.
Screening O=C(Nc1ccccc1)c1cc2ccccc2o1 returned TWEAK-Fn14 inh 49, TROY signal inh -10, Shn3 inh set2 -13, EBV LMP1 NFkB -20, Peg3 prom inh-1 -107 and MITF TRPM1 inh 11.
CCCC(=O)N1CCCC(c2cc(C(=O)Nc3ccccc3)no2)C1 (configuration not stated) was read as TWEAK-Fn14 inh 95*, TROY signal inh 83*, Shn3 inh set2 32, Peg3 prom inh-1 54* and Peg3 prom inh-2 47*.
For CCc1nnc(NC(=O)C2CCN(c3ncnc4sc(C)c(C)c34)CC2)s1 the results were TWEAK-Fn14 inh 0, TROY signal inh 21, Shn3 inh set2 25, EBV LMP1 NFkB 21, Peg3 prom inh-1 4 and MITF TRPM1 inh -7.
Screening CCCCC(=O)NC(c1ccccc1)c1ccc2cccnc2c1O (configuration not stated) returned TWEAK-Fn14 inh 20, TROY signal inh 11, Shn3 inh set2 93*, EBV LMP1 NFkB 48*, Peg3 prom inh-1 55*, MITF TRPM1 inh 65* and Peg3 prom inh-2 88*.
O=C(c1ccoc1)N1CCN(c2cc(-c3ccccc3)nc3cc(-c4ccccc4)nn23)CC1 was read as TWEAK-Fn14 inh 28, TROY signal inh -7, Shn3 inh set2 75, EBV LMP1 NFkB 5, Peg3 prom inh-1 68* and Peg3 prom inh-2 70*.
`COc1ccc(-c2cc(=O)c3cc(O)ccc3o2)cc1` gave TWEAK-Fn14 inh -31, TROY signal inh -86, Shn3 inh set2 -66, EBV LMP1 NFkB -59 and Peg3 prom inh-1 -365.
For O=[N+]([O-])c1cc(S(=O)(=O)NCCCN2CCOCC2)ccc1Cl the results were TWEAK-Fn14 inh 20, TROY signal inh -20, Shn3 inh set2 -17, EBV LMP1 NFkB -11, Peg3 prom inh-1 28 and MITF TRPM1 inh 5.
Screening Cc1ccc(C(=O)CC(=O)c2ccccc2C)c(O)c1 returned TWEAK-Fn14 inh 15, TROY signal inh 5, Shn3 inh set2 21, EBV LMP1 NFkB 12, Peg3 prom inh-1 -56 and MITF TRPM1 inh 11.
Screening Oc1ccc(C[C@H]2CNCCN2CCc2cc(C(F)(F)F)cc(C(F)(F)F)c2)cc1 returned TWEAK-Fn14 inh -6, TROY signal inh -12, Shn3 inh set2 -18, EBV LMP1 NFkB 7, Peg3 prom inh-1 58*, MITF TRPM1 inh 0 and Peg3 prom inh-2 82*.
For Cc1nn(C(C)C(=O)N2CCc3ccccc3C2)c(=O)c2cc3occc3n12 (configuration not stated) the results were TWEAK-Fn14 inh 4, TROY signal inh 22, Shn3 inh set2 -2, EBV LMP1 NFkB 0, Peg3 prom inh-1 7 and MITF TRPM1 inh -2.
